Assay outcomes from PubChem BioAssay.
Ecoli rRNA inh = inhibits bacterial ribosomal RNA function over humanized ribosomes | GFP signal change (wild-type ribosome), % (no concentration beside the values) | E. coli WT GFP vs humanized-ribosome RFP mutants, fluorescence, 24 h; stronger effect = lower value; DMSO median 0, no signal -100 | hit rate 1.6% among 350,000;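 active = significant combined selectivity score with lowered wild-type GFP, culture density cut under 30%, mutant RFP and density less affected; inactive = any of these conditions unmet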
EWS-Fli inh = inhibitors of EWS/Fli oncoprotein transcriptional activity | AID 651661 | hit rate 0.67% among 350,000 | inhibition, % at 12.6 µM | A673 NR0B1-luciferase reporter, viability-normalised;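 active = mean inhibition of at least 50% after viability correction, with every replicate also passing that limit; inconclusive = mean reaches 50% but only one of two replicates passes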;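 also: firefly luciferase signal divided by Alamar Blue viability fluorescence both relative to DMSO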
SIRT5 block = sirtuin-5 (human) deacylase inhibition. Purified SirT5, succinyl-peptide AMC, trypsin-coupled fluorescence. inhibition, % at 15 µM. hit rate 1.1% among 330,000. AID 652115; in the data active = inhibition above about 15%; inconclusive = no clear call, values can overlap the other calls
Target sequence (Q9NXA8 whole entry, looked up): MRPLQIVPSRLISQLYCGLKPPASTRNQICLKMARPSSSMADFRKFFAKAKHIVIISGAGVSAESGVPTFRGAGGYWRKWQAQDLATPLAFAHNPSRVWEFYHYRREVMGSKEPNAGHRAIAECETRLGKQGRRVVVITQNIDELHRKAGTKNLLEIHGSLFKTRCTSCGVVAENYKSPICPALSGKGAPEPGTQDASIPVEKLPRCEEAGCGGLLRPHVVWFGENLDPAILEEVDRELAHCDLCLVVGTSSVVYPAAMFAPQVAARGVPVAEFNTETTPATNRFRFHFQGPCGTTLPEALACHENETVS
LGR2 antag = inhibitors of bursicon-induced Drosophila LGR2 receptor cAMP signaling. HEK293 LGR2, CRE-luciferase, bursicon-stimulated, 4 h. inhibition, % at 9.99 µM. hit rate 0.35% among 380,000;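 active = drop in luminescence signal, shown as inhibition above about 50% in the replicate tests, limit read from the data, passing the limit was not always enough; inconclusive = probably only some replicates passing the limit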;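 also: agonist challenge used bursicon conditioned medium at about half maximal strength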
PAX8 reporter = inhibitors of PAX8 transcriptional activity in RMG-I cells; RMG-I TPO-luciferase reporter, SteadyGlo, 24 h; inhibition, % at 12.6 µM; hit rate 1.2% among 360,000;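 active = mean replicate inhibition at least 60% with every replicate also reaching 60%; inconclusive = only one of the two criteria is met; inactive = mean below 60% and not all replicates reaching 60%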;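 also: luciferase light reporting Pax8 driven TPO promoter activity; plate controls were median of neutral control wells for no effect and mitoxantrone controls for full effect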
PGC1a acetyl inh = PGC1a acetylation modulation, inhibitor mode; AID 651687; inhibition, % at 15.6 µM; hit rate 0.17% among 350,000; U2OS PGC1a acetylation, AlphaScreen anti-acetyl-lysine; with virally co-expressed GCN5 acetyltransferase;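 active = every replicate shows inhibition of at least 40%; inconclusive = mean inhibition at least 40% but some replicate below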;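 also: 0% = neutral control wells and 100% = positive control wells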
* marks the source's active call; other numbers are inactive results; ? = inconclusive; / = no result given. Hits are enriched below; roughly 3.4% of the tested compounds scored in any of these assays.

SMILES	Ecoli rRNA inh	EWS-Fli inh	SIRT5 block	LGR2 antag	PAX8 reporter	PGC1a acetyl inh
N#C/C(=N\Nc1ccc(S(=O)(=O)N2CCCCC2)cc1)C(N)=S	-32*	-1	8	9	5	/
COc1ccc(NC(=O)Nc2ccc3c(c2)[C@@H]2C[C@@H](CC(=O)NCCc4ccccc4)O[C@@H](CO)[C@@H]2O3)cc1	-4	6	0	-20	25	-11
Cc1c(NC(=O)CN2C(=O)c3ccc([N+](=O)[O-])cc3C2=O)c(=O)n(-c2ccccc2)n1C	26	8	/	-17	-13	3
O=C(O)c1ccccc1C(=O)N1CCc2c([nH]c3ccccc23)C1C(F)(F)F (stereo not given)	-30*	16	-2	1	30	2
COc1ccccc1-c1cn(CC[C@@H]2CC[C@H](NS(=O)(=O)c3ccccc3C)[C@H](CO)O2)nn1	-6	4	3	-25	1	0
O=C(O)[C@H]1CCCC[C@H]1C(=O)Nc1ccc(Nc2ccccc2)cc1	/	/	/	/	/	7
COc1ccc(-c2cc(C(=O)N/N=C/c3cc(OC)c(OC)cc3OC)c3ccccc3n2)cc1	22	-4	-2	-19	-17	45*
C[C@H](CO)N1C[C@H](C)[C@H](CN(C)C(=O)C2CCC2)Oc2cc(-c3cncnc3)ccc2S1(=O)=O	3	-9	6	2	/	-4
Cc1ccc(SCC(=O)Nc2ccc(S(=O)(=O)Nc3nccs3)cc2)cc1	-37*	7	-6	-10	30	/
CCOc1ccc(CNC(=O)CCCC(=O)n2ncc3cc(C)ccc32)cc1	-3	-15	15*	-19	-14	9
C[C@@H]1CCCCO[C@H](CN(C)CC2CCCCC2)[C@H](C)CN([C@@H](C)CO)C(=O)c2cc(NC(=O)Nc3cccc4ccccc34)ccc2O1	-53*	19	0	-10	29	-14
NC(=O)[C@@H]1[C@H]2C(=O)O[C@H](c3ccccc3)[C@H](c3ccccc3)N2[C@H](c2ccc(O)cc2)[C@@]12C(=O)Nc1ccc(C#CC3(O)CCCCCC3)cc12	/	1	12	/	-9	/
O=C(C[C@H]1C=C[C@H](NC(=O)C2CCOCC2)[C@@H](CO)O1)Nc1nccs1	1	0	-1	10	10	10
CC1=CN2C(=N)/C(=C/c3ccco3)C(=O)N=C2S1	18	-31	-3	40	-82	/
COC(=O)c1cc(S(=O)(=O)N(C)C2CCCCC2)oc1C	-27*	6	-1	4	14	9
Cc1c(N=NC2=C(O)CCCC2=O)c(=O)n(-c2ccccc2)n1C	18	-2	26*	-13	3	7
CC(C)CC#Cc1ccc2c(c1)O[C@H](CN(C)C(=O)NC1CCCC1)[C@@H](C)CN([C@@H](C)CO)S2(=O)=O	-6	19	19*	3	/	-8
CC(=O)N(C)C[C@@H]1Oc2c(N)cccc2C(=O)N(C)C[C@@H]1C	2	/	/	/	/	/
COc1ccc(CNCCC(c2ccc(OC(C)C)cc2)c2ccccc2OC)cc1 (stereo not given)	-56	48	-3	-1	68*	/
CCS(=O)(=O)N1CCC2(CC1)CN(CC1CCOCC1)[C@H](CO)c1c2c2ccc(OC)cc2n1C	13	0	0	-3	12	9
C[C@H]1CN([C@@H](C)CO)C(=O)Cc2cc(NS(=O)(=O)c3ccccc3)ccc2O[C@H]1CN(C)CC1CCCCC1	7	27	2	-7	6	/
O=C(NCc1ccco1)c1cnn2c(C(F)F)cc(-c3ccccc3)nc12	/	/	/	/	/	-4
O=C(C[C@H]1CC[C@H](NC(=O)Nc2ccc(F)cc2)[C@@H](CO)O1)NCc1cccc(F)c1	2	-2	-4	-6	/	15
CCO[C@@H]1OC(C(=O)Nc2ccccc2)=C[C@H](c2cn(C(C)=O)c3ccccc23)[C@H]1CCCO	/	8	2	/	-2	-7
CN1C(=O)c2cc(NC(=O)Nc3cccc(Cl)c3)ccc2OC[C@H]2O[C@@H](CC(=O)NCCc3ccncc3)CC[C@@H]21	-1	-6	2	27	-3	-4
SMILES	Ecoli rRNA inh	EWS-Fli inh	SIRT5 block	LGR2 antag	PAX8 reporter	PGC1a acetyl inh
N#Cc1c(-c2ccccc2)nc(SCC(=O)NC2CCCCC2)[nH]c1=O	-15	11	0	-1	6	/
C/C(=N\Nc1nc2ccccc2[nH]1)c1ccc(N2CCOCC2)cc1	-48*	-44	2	-5	-59	-17
COCCn1nnnc1C(c1cc2cc(C)ccc2[nH]c1=O)N1CCCCCC1 (stereo not given)	/	/	/	/	/	11
O=C(CCl)Nc1ccc(S(=O)(=O)NC2=NCCCCC2)cc1	1	11	/	-21	17	3
CO[C@H]1CN(C)C(=O)c2ccc(NC(=O)NC(C)C)cc2OC[C@H](C)N(C(=O)NC(C)C)C[C@@H]1C	1	/	/	/	/	/
C=CC1c2cc(OC)c(OC)cc2CC(C)N1Cc1ccc(OC)cc1 (stereo not given)	/	56*	2	/	12	2
O=C(NCc1cccnc1)c1ccc(COc2ccccc2Br)o1	-24*	9	-1	11	/	-27
C[C@H]1CN([C@@H](C)CO)C(=O)c2ccccc2-c2ccccc2CO[C@@H]1CN(C)Cc1ccc(Cl)c(Cl)c1	-5	16	19*	16	38	-1
O=C(NCCc1ccc(F)cc1)Nc1ccc([N+](=O)[O-])cc1	-25	/	4	4	-30	7
O=C(C[C@H]1C=C[C@@H](NS(=O)(=O)c2ccc(F)cc2)[C@@H](CO)O1)NCc1ccc(Cl)c(Cl)c1	-10	2	3	6	20	4
O=Nc1c(-c2c(O)[nH]c3cc(Br)ccc23)[nH]c2ccccc12	-17	-46	-2	95*	26	-258
COc1ccc(/C=C2/CSC/C(=C/c3ccc(OC)c(OC)c3)C2=O)cc1OC	0	66*	-1	26	38	-36
